# Test results as given in PubChem BioAssay (NCATS).
# Calls of active or inactive are those of the source. Calls follow the shape of the dose curve; as a rule, active = well fitted curve in the direction sought with a large enough effect; inactive = no such curve, though single readings can be large or run the other way.
# Target: Alpha-galactosidase (Coffea arabica) (UniProt Q42656)
# Experiment: Counterscreen for Glucocerebrosidase Inhibitors: qHTS Assay for Coffee Bean alpha-Galactosidase at pH 5.9 (AID 998)
# Procedure, shortened: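 In 50 mM citric acid pH 5.9 with 0.005% Tween-20, coffee bean enzyme hydrolyses 80 uM 4-MU alpha-D-galactopyranoside over 20 min at RT. Activity is normalized to controls; AC50 comes from Hill-modelled concentration-response data.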
# Alpha-galactosidase (Coffea arabica), sequence (Q42656 whole entry, looked up): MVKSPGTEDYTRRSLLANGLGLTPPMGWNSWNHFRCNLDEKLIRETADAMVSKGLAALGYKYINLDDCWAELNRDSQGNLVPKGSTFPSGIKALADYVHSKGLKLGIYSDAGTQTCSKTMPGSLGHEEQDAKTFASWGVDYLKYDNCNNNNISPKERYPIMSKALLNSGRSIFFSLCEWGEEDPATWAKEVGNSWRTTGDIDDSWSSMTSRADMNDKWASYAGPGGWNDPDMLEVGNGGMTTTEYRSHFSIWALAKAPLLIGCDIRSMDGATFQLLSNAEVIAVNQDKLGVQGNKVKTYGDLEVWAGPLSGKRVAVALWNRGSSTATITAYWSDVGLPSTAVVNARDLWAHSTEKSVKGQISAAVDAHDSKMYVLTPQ
row,Structure (SMILES),outcome
1,CC(C)(C)NC(=O)[C@H]1CC[C@H]2[C@@H]3CC[C@H]4NC(=O)C=C[C@]4(C)[C@H]3CC[C@]12C,inactive
2,Clc1ccc(C(c2ccccc2Cl)C(Cl)Cl)cc1 (stereo not given),inactive
3,CC(=O)N[C@@H](CS)C(=O)O,inactive
4,CN1CCN(CCCN2c3ccccc3Sc3ccc(Cl)cc32)CC1,inactive
5,NS(=O)(=O)c1cc2c(cc1Cl)NC=NS2(=O)=O,inactive
6,O=C1NC(=O)C(c2ccccc2)(c2ccccc2)N1,inactive
7,CN(C)CCC=C1c2ccccc2C=Cc2ccccc21,inactive
8,Nc1nc2c(ncn2COC(CO)CO)c(=O)[nH]1,inactive
9,Nc1nnc(-c2cccc(Cl)c2Cl)c(N)n1,inactive
10,CCN(CC)CCNC(=O)c1cc(Cl)c(N)cc1OC,inactive
11,N[C@@H]1CONC1=O,inactive
12,Nc1nc(N)c2nc(-c3ccccc3)c(N)nc2n1,inactive
13,CN(C)CCC[C@@]1(c2ccc(F)cc2)OCc2cc(C#N)ccc21,inactive
14,Cc1oncc1C(=O)Nc1ccc(C(F)(F)F)cc1,inactive
15,CCOC(=O)N1CCC(=C2c3ccc(Cl)cc3CCc3cccnc32)CC1,inactive
